Reference: PubChem BioAssay (NCI)
Compounds without any hit were thinned out: in the full panel of roughly 83,000, 20% have a hit.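 Negative percent growth values reflect cell death: -40 means 40% of the cells present at the start died, and -100 means all died.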 Unmarked numbers belong to inactive results. Active and inactive are the calls of the source. Rule for the calls: active = growth percent below 10; inactive = the rest.

Test system: OVCAR-8 ovarian
Assay: NCI-60 one-dose screen, 48 h (100 = growth as untreated, 0 = no growth, -100 = all killed)
Conditions: 10 µM unless noted

Row | Structure (SMILES) | growth
1 | COC(=O)C1=CCC(n2cnc3c(N)ncnc32)O1 (stereo not drawn) | 96.3%
2 | CCN(Cc1cccc(S(=O)(=O)[O-])c1)c1ccc(C(=C2C=CC(=[N+](CC)Cc3cccc(S(=O)(=O)O)c3)C=C2)c2ccccc2S(=O)(=O)O)cc1 | 104%
3 | CC(NC(=O)Oc1cccc2ccccc12)c1ccccc1 (stereo not drawn) | 96.9%
4 | OC(c1cc(-c2cccc(Cl)c2)nc2ccccc12)C1CCCCN1 (stereo not drawn) | -52.6% (active)
5 | O=C(Nc1ccccc1OC(=O)c1ccccc1)c1ccccc1 | 92.6%
6 | Cc1ccccc1NC(=O)NC(CC(N)=O)c1ccc2c(c1)nc(-c1cccc(Oc3ccc(C(C)(C)C)cc3)c1)n2CCCN1CCCCC1C (stereo not drawn) | 3.11% (active)
7 | O=C(C(=O)c1cc(Br)ccc1O)c1cc(Br)ccc1O | 64.2%
8 | Fc1ccccc1C1c2ccccc2-c2nccn21 (stereo not drawn) | 95.8%
9 | COc1cc(/C=C\C(C)=N\Nc2ccccc2)ccc1O | 90.5%
10 | COc1cc(/C=N/NC(=O)c2ccc(C(F)(F)F)nc2Nc2ccc(Cl)cc2C)ccc1O | 46.7%
11 | O=Cc1ccccc1C(=O)O | 104%
12 | COc1cc(NC(=O)NCc2ccco2)ccc1-c1ccc(NC(=O)NCc2ccco2)cc1OC | 36.7%
13 | COc1cccc(/C=N/Nc2nc3ccccc3s2)c1OC | 76.5%
14 | O=C(N/N=C/c1ccc(Cl)cc1Cl)c1ccccc1Nc1cccc(C(F)(F)F)c1 | 71.6%
15 | COc1ccc(NS(=O)(=O)N2CCCCC2)cc1 | 105%
16 | O=c1c2ccccc2c2nccn2c2cc(Cl)ccc12 | 75.3%
17 | COc1ccc(-c2ccc(O)c(C(=O)/C=C/c3cc(OC)c(OC)c(OC)c3)c2)cc1 | 71.8%
18 | Cn1cnc([N+](=O)[O-])c1Sc1nc(N)nc2nc[nH]c12 | 29.5%
19 | Cc1cc(=O)oc2cc(OCCn3c(C)nn(-c4ccc(Cl)cc4)c3=O)ccc12 | 17.7%
20 | O=C1C=CC(=O)N1c1ccccn1 | 111%
21 | CCN(CC)c1ccc(N=C2C=CC(=O)C=C2NC(C)=O)cc1 | 94%
22 | CC1CN(C2CCCCC2)C(=O)NC1=O (stereo not drawn) | 104%
23 | COc1ccc2cc(C3=CC(=O)CCC3)ccc2c1 | 105%
24 | COc1ccc(Cl)cc1Nc1nc(C(F)(F)F)ccc1C(=O)N/N=C/c1c(Cl)cccc1Cl | 55.2%

Test system: OVCAR-5 ovarian
Assay: as above
Conditions: 10 µM unless noted

Row | Structure (SMILES) | growth
25 | COc1ccc2c(c1)CC[C@@H]1[C@@H]2CC[C@]2(C)[C@@H](O)C(=O)C[C@@H]12 | 95.8%
26 | C[C@@H]1CN(c2nc3c(cc2F)c(=O)c(C(=O)O)cn3C(C)(C)C)C[C@H](C)N1 | 109%
27 | NS(=O)(=O)c1ccc(-n2ncc3c(NC4CCCCC4)ncnc32)cc1 | 90.9%
28 | CCOC(=O)C1=CCC(n2cc(C)c(=O)[nH]c2=O)O1 (stereo not drawn) | 113%
29 | O=CNc1ccc2c(c1)Cc1cc([N+](=O)[O-])ccc1-2 | 36.2%
30 | CC(=O)[C@H]1CC[C@H]2[C@@H]3C[C@H](C)C4=CC(=O)CC[C@]4(C)[C@H]3C(=O)C[C@]12C | 103%
31 | Cc1ccc2nc(SCC(=O)Nc3ccc(-c4nc5ccccc5s4)c(Cl)c3)[nH]c2c1 | 108%
32 | Cc1ccc(C(=O)Cc2ccccc2)c(O)c1 | 99.1%
33 | ICCC(c1ccccc1)(c1ccccc1)c1ccccc1 | 82.6%
34 | c1ccc(CN=C(NCc2ccccc2)NCc2ccccc2)cc1 | 100%
35 | Oc1ccc(/C=N/Nc2nc3ccccc3s2)c(O)c1 | 47.1%
36 | O=C(CC(C(=O)c1ccccc1)N1CCN(Cc2ccccc2)CC1)c1ccccc1 (stereo not drawn) | 86.3%
37 | CC(NC(N)=S)c1ccccc1 (stereo not drawn) | 97.5%
38 | C[C@]12CCC(=O)C=C1CC[C@H]1[C@@H]3C[C@@H](O)[C@](O)(C(=O)CO)[C@@]3(C)C[C@H](O)[C@@]12F | 86.7%
39 | O=C(Nc1ccc2c(c1)C(=O)c1ccccc1-2)c1ccccc1 | 85.9%
40 | COC(=O)C1=CCC(n2cnc3c(N)ncnc32)O1 (stereo not drawn) | 109%
41 | CCN(Cc1cccc(S(=O)(=O)[O-])c1)c1ccc(C(=C2C=CC(=[N+](CC)Cc3cccc(S(=O)(=O)O)c3)C=C2)c2ccccc2S(=O)(=O)O)cc1 | 94.5%
42 | CC(NC(=O)Oc1cccc2ccccc12)c1ccccc1 (stereo not drawn) | 123%
43 | OC(c1cc(-c2cccc(Cl)c2)nc2ccccc12)C1CCCCN1 (stereo not drawn) | 2.42% (active)
44 | O=C(Nc1ccccc1OC(=O)c1ccccc1)c1ccccc1 | 93.1%

Row | Structure (SMILES) | growth
45 | Cc1ccccc1NC(=O)NC(CC(N)=O)c1ccc2c(c1)nc(-c1cccc(Oc3ccc(C(C)(C)C)cc3)c1)n2CCCN1CCCCC1C (stereo not drawn) | 88.8%
46 | O=C(C(=O)c1cc(Br)ccc1O)c1cc(Br)ccc1O | 93.4%
47 | Fc1ccccc1C1c2ccccc2-c2nccn21 (stereo not drawn) | 96.3%
48 | COc1cc(/C=C\C(C)=N\Nc2ccccc2)ccc1O | 84.7%
49 | COc1cc(/C=N/NC(=O)c2ccc(C(F)(F)F)nc2Nc2ccc(Cl)cc2C)ccc1O | 57.5%
50 | O=Cc1ccccc1C(=O)O | 97.9%
51 | COc1cc(NC(=O)NCc2ccco2)ccc1-c1ccc(NC(=O)NCc2ccco2)cc1OC | 96.5%
52 | COc1cccc(/C=N/Nc2nc3ccccc3s2)c1OC | 97.7%
53 | O=C(N/N=C/c1ccc(Cl)cc1Cl)c1ccccc1Nc1cccc(C(F)(F)F)c1 | 85.6%
54 | COc1ccc(NS(=O)(=O)N2CCCCC2)cc1 | 117%
55 | O=c1c2ccccc2c2nccn2c2cc(Cl)ccc12 | 53.2%
56 | COc1ccc(-c2ccc(O)c(C(=O)/C=C/c3cc(OC)c(OC)c(OC)c3)c2)cc1 | 106%
57 | Cn1cnc([N+](=O)[O-])c1Sc1nc(N)nc2nc[nH]c12 | 28.7%
58 | Cc1cc(=O)oc2cc(OCCn3c(C)nn(-c4ccc(Cl)cc4)c3=O)ccc12 | 38.8%
59 | O=C1C=CC(=O)N1c1ccccn1 | 97.9%
60 | CCN(CC)c1ccc(N=C2C=CC(=O)C=C2NC(C)=O)cc1 | 108%
61 | CC1CN(C2CCCCC2)C(=O)NC1=O (stereo not drawn) | 105%
62 | COc1ccc2cc(C3=CC(=O)CCC3)ccc2c1 | 98.7%
63 | COc1ccc(Cl)cc1Nc1nc(C(F)(F)F)ccc1C(=O)N/N=C/c1c(Cl)cccc1Cl | 75.3%
